# Only some compounds are listed: those with a hit (about 22% of all), similar ones and a draw of the others.
# Shiga toxin inh: A qHTS for Small Molecule Inhibitors of Shiga Toxin | Vero cells, Shiga toxin protein synthesis inhibition reporter | inhibition, % at 38.7 µM | 290,000 compounds, 9.2% hits | AID 2315, 2010; in the data active = inhibition mostly above about 28%, no sharp cut-off; inactive = mostly below about 43%; note: 0% is about no effect
# Pf growth 48h: Primary qHTS for delayed death inhibitors of the malarial parasite plastid, 48 hour incubation | P. falciparum luciferase growth in erythrocytes, 48 h | Potency, µM (top dose mostly 28.7 µM), inactives show at the top dose activity change, negative = inhibition, most hits filed as inhibitors | 310,000 compounds, 5.9% hits | AID 504832, 2011; note: potency is the fitted concentration of half-maximal effect; % is set by controls: 0 for no effect and ±100 for the full control effect
#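 Growth was read as firefly luciferase luminescence after a 48 h, 37 C, 5% CO2 exposure of compounds to reporter-bearing P. falciparum cultures (0.1% parasitemia, 2% hematocrit final) in Albumax-supplemented RPMI 1640.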
# LmPK inhibitor: qHTS Assay for Inhibitors of Leishmania Mexicana Pyruvate Kinase (LmPK). 290,000 compounds, 0.37% hits. purified LmPK, Kinase-Glo ATP luminescence, 1 h. AID 1721, 2009. Q27686. Potency, µM (highest dose often 57.5 µM), for the others: top-dose activity change, negative = inhibition, hits mostly inhibitors; note: potency is the fitted concentration of half-maximal effect; % is set by controls: 0 for no effect and ±100 for the full control effect
# Target sequence (Q27686 whole entry, looked up): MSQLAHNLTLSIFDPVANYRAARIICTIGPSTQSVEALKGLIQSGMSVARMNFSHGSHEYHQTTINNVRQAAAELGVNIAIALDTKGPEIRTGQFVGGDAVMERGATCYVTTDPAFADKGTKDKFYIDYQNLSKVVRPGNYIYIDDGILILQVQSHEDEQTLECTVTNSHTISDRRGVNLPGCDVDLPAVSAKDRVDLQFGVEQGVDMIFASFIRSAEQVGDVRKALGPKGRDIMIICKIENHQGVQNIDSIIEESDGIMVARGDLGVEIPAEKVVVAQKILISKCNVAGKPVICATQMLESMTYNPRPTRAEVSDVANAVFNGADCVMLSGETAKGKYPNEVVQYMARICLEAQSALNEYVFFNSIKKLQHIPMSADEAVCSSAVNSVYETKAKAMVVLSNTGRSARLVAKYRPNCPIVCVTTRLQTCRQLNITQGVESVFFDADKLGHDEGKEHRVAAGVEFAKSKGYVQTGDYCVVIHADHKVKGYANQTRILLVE
#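 In 50 mM imidazole pH 7.2 with 7 mM MgCl2, LmPK (0.1 nM) turned over PEP (0.5 mM) and ADP (0.1 mM) for 1 h at room temperature. Luciferase read-out of ATP.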
# CHX counter: Cycloheximide Counterscreen for Small Molecule Inhibitors of Shiga Toxin; AID 2314, 2010; max response, %; 300,000 compounds, 12% hits; cell reporter, cycloheximide protein synthesis inhibition counterscreen; in the data active = max response mostly above about 13%, no sharp cut-off; inactive = mostly below about 14%; note: read at 38.3 µM for the half of the compounds with a filed dose; 0% is about no effect
# Pf growth 96h: Primary qHTS for delayed death inhibitors of the malarial parasite plastid, 96 hour incubation; Potency, µM (top dose mostly 28.7 µM), for inactives: top-dose activity change, negative = inhibition, usual class: inhibitors; P. falciparum luciferase reporter growth, 96 h; AID 504834, 2011; 320,000 compounds, 6.9% hits; note: potency is the fitted concentration of half-maximal effect; % is set by controls: 0 for no effect and ±100 for the full control effect
#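 P. falciparum expressing integrated firefly luciferase grown in erythrocytes (2% hematocrit, 0.05% parasitemia final) with compounds for 96 hours at 37 C, 5% CO2. Growth inhibition read as loss of luminescence after adding luciferase detection reagent.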
# Active calls of the source: *; i = inactive; ? = inconclusive; · = no result shown; + = active, no number. Unless noted, calls come from the whole dose curve; as a rule, active = well fitted inhibition curve with a large enough effect; inconclusive = small, poorly fitted or top-dose-only effect, or another doubt; inactive = no such curve, though single readings can be large or run the other way.
SMILES,Shiga toxin inh,Pf growth 48h,LmPK inhibitor,CHX counter,Pf growth 96h
CCCCn1nc(C(=O)NCc2ccccc2CN2CCCC2)c2ccccc2c1=O,·,9.3µM*,·,·,7.4µM*
CC(C)NS(=O)(=O)c1ccc(NC(=O)C(C)OC(=O)C2CCC2)cc1 (centres undefined),·,-7%,·,·,8%
CC(C)N(Cc1cc2ccccc2[nH]c1=O)C(=O)c1cccnc1,-13,47%,1%,2,18%
CCCCC(Br)C(=O)Nc1ccc(S(=O)(=O)Nc2cc(C)nc(C)n2)cc1 (centres undefined),-8,31%,-1%,-6,15%
Cc1ccc(N=Nc2ccc(O)c3ncccc23)cc1C,100*,?,0%,28*,?
CC(=O)c1ccc(Cc2ccc(C(C)=O)cc2)cc1,63,-12%,0%,6,?
COc1ccc(NC(=S)Nc2cccc3ccccc23)cc1OC,18,?,5%,30*,?
COc1ccc(NC(=O)CCN2CCCCC2)cc1,-5,2%,0%,-2,13µM*
O=C(NCc1ccccn1)C(=O)Nc1cccc2ccccc12,53,21%,0%,18,17%
Cc1ccc(CN(C(=O)c2csnn2)C(C(=O)NC2CCCC2)c2ccccn2)cc1 (centres undefined),-4,?,-3%,5,4%
CC(C)CNC(=O)c1cccc(NC(=O)COc2cccc([N+](=O)[O-])c2)c1,13,-23%,0%,-1,?
Cn1nc(C(=O)Nc2cccc(S(=O)(=O)N3CCOCC3)c2)c2ccccc2c1=O,·,?,·,·,-5%
O=S(=O)(Nc1nc2ccccc2nc1-[n+]1cccc(N=C([O-])c2ccc(Cl)cc2)c1)c1ccccc1,-4,?,7%,7,8.3µM*
COc1ccc([N+](=O)[O-])cc1NC(=O)Cc1ccc(Cl)cc1,-11,-12%,4%,-2,10µM*
O=C(NC(=S)NC1CCCC1)c1ccccc1,67*,22%,-12%,43*,43%
COc1ccc(C(=O)Nc2nnc(Cc3ccc(OC)c(OC)c3)s2)cc1,20,0%,-2%,11*,0%
COC(CNC(=O)C1CC(=O)N(CCc2ccccc2)C1)OC (centres undefined),-4,·,-2%,-7,17%
Cc1cc(=O)oc2cc(NC(=O)c3cccc(F)c3)ccc12,20,91%,-10%,12,179%
Cc1ccc(S(=O)(=O)NCc2ccc(C(=O)NCCCN3CCC(Cc4ccccc4)CC3)cc2)cc1,-5,?,-3%,-3,?
C=C(C)[C@H]1Cc2c(ccc3c2O[C@@H]2COc4cc(OC)c(OC)cc4[C@@H]2C3=O)O1,·,?,·,·,6.7µM*
CCc1nnc(NC(=O)[C@@H](NC(=O)c2cccc(S(=O)(=O)N3CCOCC3)c2)C(C)C)s1,-19,?,1%,-1,?
N#Cc1c(NC(=S)NC(=O)c2ccccc2)sc2c1CCN(CCc1ccccc1)C2,5,4.1µM*,-1%,-1,2.6µM*
COc1ccc2nc(NC3=NCCN3)sc2c1,28*,323%,-16%,55*,337%
O=C(CNS(=O)(=O)c1ccc2ccccc2c1)OCC(=O)c1ccc(Br)s1,15,23%,4%,-1,·
CN(CC(=O)Nc1cccc(F)c1)C(=O)CCCNC(=O)c1ccc(Cl)cc1,·,132%,·,·,125%
SMILES,Shiga toxin inh,Pf growth 48h,LmPK inhibitor,CHX counter,Pf growth 96h
COC(=O)C1=C(C)N(Cc2ccccc2)C(=NCc2ccco2)N[C@H]1c1ccc(Br)cc1,-5,·,-8%,-5,·
CC(C)Oc1ccc(CNC(=S)Nc2ccccc2)cc1Cl,·,-4%,1%,8,?
CCc1ccc(N2C(=O)NC(=O)/C(=C\c3cccn3CCOc3ccc(C(C)C)cc3)C2=O)cc1,+,145%,1%,73*,175%
N#Cc1nc(COc2ccccc2)oc1NCCCn1ccnc1,33*,?,1%,27*,?
CC(C)CC(=O)Nc1nnc(SCC(=O)Nc2nccs2)s1,-15,-3%,5%,1,57%
COc1ccc(C(=O)OCCN2CCN(C3=NS(=O)(=O)c4ccccc43)CC2)cc1OC,-3,-17%,1%,4,8.3µM*
COc1cccc(NC(=O)c2ccccc2-c2nc(-c3ccc(F)cc3)no2)c1,22,?,0%,8,18%
CCCCCc1nc2ccccc2c(=O)n1N,-13,-12%,-2%,22*,?
CCOc1ccc(-c2c(=O)n(OCc3nc4ccccc4[nH]3)c3ccccc3[n+]2[O-])cc1,32*,-27%,-22%,19,?
C(=N\Nc1ccccn1)/c1ccc(N2CCOCC2)cc1,71,i,?,47*,0%
CC(=O)Nc1ccccc1C(=O)C(=O)Nc1ccc(C)c(C)c1,40*,194%,-2%,40*,-7%
CCOC(=O)CCCc1ccc(/C(C)=N/NC(N)=S)cc1,25,?,4%,15*,?
Cc1oc(C(C)(C)C)cc1C(=O)Nc1cccc(C(=O)O)c1,80*,82%,0%,37*,·
CCC(C)N(NC(C)=O)c1nc(Cl)nc(NC(C)C)n1 (centres undefined),-5,2.1µM*,-1%,-3,?
Cc1cc(=O)oc2cc(NC(=S)NNC(=O)c3c(Cl)cnn3C)ccc12,48*,120%,-11%,23,?
COc1ccccc1NC(=O)c1c(C)nc2ccccc2c1C(=O)O,6,0%,3%,1,4%
CS(=O)(=O)N1N=C(c2cccs2)CC1c1ccccc1 (centres undefined),10,?,-4%,13*,?
CCOC(=O)c1cc2nc(Nc3ccc(OC)cc3)sc2s1,58*,3%,0%,14*,11%
Cc1cc(/C=C2\Cc3ccccc3C2=O)c(C)n1-c1ccccc1,159*,-25%,-22%,80*,48%
Oc1ccc2ccccc2c1C1Nc2cccc3cccc(c23)N1,-13,?,4%,0,·
OC(CNCc1ccc(Cl)cc1)C(F)(F)F (centres undefined),-12,12%,0%,-3,11%
CCc1ccc(NC(=O)CSc2nc3nc(C)cc(C)n3n2)cc1,-3,8%,0%,13,?
CCOc1ccccc1NC(=O)CN(c1ccc(OC)cc1)S(=O)(=O)c1c(C)[nH]c(=O)[nH]c1=O,5,?,10%,-2,-1%
CCOC(=O)C1CCN(C(=O)C2CCN(c3nc4ccc(OC)cc4s3)CC2)CC1,29,?,-2%,-4,10µM*
Cn1c(SCc2ccccc2F)nnc1-c1ccccn1,109*,275%,-2%,44*,11%
O=C(CSc1nncs1)Nc1nnc(-c2ccccc2)o1,-11,0%,-3%,-2,12%
CCN1C(=O)S/C(=C/c2c(OCc3ccc(C(=O)O)cc3)ccc3ccccc23)C1=O,7,?,2%,-4,6.6µM*
